The supplement of paper PMC3334620
The full ranking holds about 33,000 sequences; the median of “E-score (-0.5 to 0.5)” is about -0.0034, and the highest 2% start at about 0.25. This excerpt belongs to a sample that is enriched for the highest values.

Target: T1, Yap3 (UniProt P38749)
T1 sequence: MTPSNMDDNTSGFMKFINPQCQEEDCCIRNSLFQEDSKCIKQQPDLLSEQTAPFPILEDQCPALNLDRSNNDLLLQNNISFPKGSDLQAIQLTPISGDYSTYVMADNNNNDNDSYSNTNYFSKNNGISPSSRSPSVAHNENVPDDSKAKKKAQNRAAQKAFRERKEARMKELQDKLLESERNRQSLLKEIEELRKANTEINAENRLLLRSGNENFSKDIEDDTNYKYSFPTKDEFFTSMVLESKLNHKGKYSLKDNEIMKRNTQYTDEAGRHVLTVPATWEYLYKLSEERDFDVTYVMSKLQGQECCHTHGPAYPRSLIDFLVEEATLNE
Assay: PBM E-score (8-mer binding enrichment) (E-score (-0.5 to 0.5)); higher = stronger / more preferred TF binding
Details: protein concentration: 100 nM; construct: GST-full length
Experimental: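 Universal 'all 10-mer' protein binding microarrays (Agilent AMADID 015681) probed with GST-tagged S. cerevisiae TFs (full-length or DBD) made by in vitro transcription/translation (PURExpress), about 100-200 nM. Bound TF was detected with fluorescent anti-GST. Each ungapped 8-mer (which stands for itself and its reverse complement) is scored by the PBM enrichment score (E-score), a modified Wilcoxon-Mann-Whitney statistic from -0.5 to +0.5, computed with the Universal PBM Analysis Suite. Scale: above 0.35 generally sequence-specific binding.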

Sequence	PBM E-score
AATTTAAT	0.261
AAAATAGT	0.12
AATTCGCT	0.289
CATAAGAA	0.21
ATTAGATC	0.0781
GCTATTAA	0.103
ACGATTTA	0.312
AAATATCA	0.187
ACCTTCAG	-0.0617
AGTAGCCA	-0.141
CTACAAAA	0.0817
ACAATTAC	0.203
CCCATTAA	-0.108
AGTTACAC	0.0567
GTCGGAAA	0.263
GTATAATA	0.287
ATTGTATG	0.151
ATGATTAA	0.274
AATGTTGA	0.0691
CAGAAACC	0.0742
CTCGCTGC	-0.0528
GGCTTCCC	-0.127
GGAAAGAA	0.0609
CGACAACG	0.0404
CCGCGGCA	0.135

Sequence	PBM E-score
CATAAATA	0.197
ACAACCAT	0.334
CATAACAA	0.18
CATATATA	0.227
ACCCCTCT	-0.251
ATTATCTG	0.119
CGACCCAC	-0.219
ATATTCAC	0.254
GCGGTAGA	0.00783
GGTAAATA	0.111
AAGATAAG	0.0204
CGCTATCC	0.0718
GACAAGTA	-0.00588
ATGAAAAT	0.209
CATCTACC	0.145
ATGTAATG	0.151
ATACGTAA	0.266
CAAGGTAG	-0.142
AATCAACG	0.109
ATTAGTCG	0.12
CCTAAATA	-0.122
GAACATAA	0.134
TACGCTGA	0.156
AACGTAAA	0.2
CGTTTATA	0.28

Sequence	PBM E-score
CAACATAA	0.297
AGTGCTCG	-0.11
GAGTCATC	-0.00184
AGTGGAAC	-0.0961
AGCCCGCA	-0.123
ACTTGTCT	-0.0439
CCAACTCC	0.117
ATAGCGTG	-0.00896
AATCGAAA	0.0602
CCCTGGCC	-0.333
ACTTATTC	0.162
CTACCATA	0.152
CTTAAATA	0.092
TGAGACAA	0.0572
CAAGTACA	-0.0722
CTCTCTAC	0.111
ATATCATG	0.101
GATAAATA	0.233
CATATTAA	0.299
AAAATAGC	-0.0905
CAAATACC	0.0818
GTATCTTA	0.267
CATTAGAA	0.123
GCTTACTA	0.237
GGCGAAAC	0.0862

Sequence	PBM E-score
AATAATGG	0.329
ACAATTCC	0.0667
AACCACCG	-0.0601
GATTTCGA	0.12
GTGTGATA	0.203
AATTATAC	0.26
CCAATTAC	0.274
CCTAATTC	0.036
AAAATTGC	0.0358
GATAAAAC	0.219
CTATCAAG	0.067
CATAAGAG	-0.071
ATTTATTA	0.277
GCCTATGA	-0.134
AATCGACC	-0.00549
AAATAATG	0.24
TACTACTA	0.223
AAATCCAG	0.249
ATTAAATC	0.211
AATGATTC	0.115
CTGCACTA	0.262
AATAATTG	0.203
AGAATGCC	-0.00977
ATATATAA	0.295
ATTATGCG	0.297

Sequence	PBM E-score
TATATACA	0.226
TCGGTTAA	0.168
AGTCGACA	0.0995
AATAAAGA	0.156
ACATGGCA	-0.0266
ATAATCAT	0.344
AGTCGCGA	0.272
AGATAGGC	-0.0411
TAACACTA	0.245
GAAAATTA	0.207
ACAGCCAT	-0.0294
ACAATTCT	0.0509
CAATACTA	0.0409
AAATTATT	0.275
GCTATATA	0.101
CGGATGAA	0.265
CTTCATTA	0.242
ATTTTATG	0.21
ACTAACAG	0.315
CCTGTTCC	-0.0284
ATTTCATA	0.239
ACTAGTTC	0.0926
GTTAAATA	0.178
GGACGTCA	-0.0403
CGAATTTC	0.298

Sequence	PBM E-score
TAACCTTA	-0.0831
CCGTGAAG	-0.167
CCACTAGC	-0.158
AAAGATGA	0.144
CTATAGTA	0.156
AATAAGAT	0.075
TCCATCCA	-0.0216
ACTGACCG	-0.0919
GATCTTGA	0.0634
TAGTTCCA	0.14
AAGCTGAG	0.0158
ACGCTATC	0.109
CACCTGGG	-0.178
AACTAACA	0.211
ATTTAATG	0.282
AAATTCCA	0.269
GGATCCAC	-0.0381
GACTGAAA	0.0541
CTATTTTC	0.114
ATATTATC	0.149
CAGAGAAG	-0.127
GATTAATC	0.117
AACATAAA	0.156
ATATGATG	0.171
CATTTTAA	0.219

Sequence	PBM E-score
AATCGAAG	0.256
TCAACTGA	0.0958
AAATCCAC	0.0662
AATTTCAG	0.0354
AACAACTA	0.0618
AATGGAAT	0.275
TTCCCGAA	0.115
GTGCCCAA	-0.0496
CATTAATA	0.193
GTCCTAAC	-0.0915
AGGTTTGA	-0.014
ATACTACA	0.28
AGAATACG	0.0873
GGCTGGGA	-0.103
GAACAAAC	0.227
ATTATAAG	0.0886
TGTAGAAA	0.0253
AAGTCTCA	-0.101
AAGTAAAG	0.103
AAATATTA	0.349
ACCAGGTC	-0.0571
ACTGTAAC	0.0996
